Test results as given in PubChem BioAssay (Tox21).
Calls of active or inactive are those of the source. Unless noted, calls follow the shape of the dose curve; as a rule, active = well fitted curve in the direction sought with a large enough effect in the repeat runs; inconclusive = weak or mixed curves; inactive = no such curve, though single readings can be large; an effect the other way counts as inactive or inconclusive.

Key:
[1] = qHTS assay to identify small molecule antagonists of the thyroid receptor (TR) signaling pathway (AID 743065); also: nearly all actives have a fitted effect of over 55% in size; also: potency is read from the fitted curve at half-maximal effect
Outline: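 Antagonism measured as loss of luciferase signal in GH3 cells stably carrying a TRE-luciferase reporter, co-treated with compound and T3 (1 nM final) for 23.5 h at 37 C. Viability was read in the same well by CellTiter-Fluor.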

[2] = system: thyroid hormone receptor (rat, GH3 cells); experiment: qHTS assay to identify small molecule agonists of the thyroid receptor (TR) signaling pathway (AID 743066; calls by dose curve)
[3] = qHTS assay to identify small molecule antagonists of the estrogen receptor alpha (ER-alpha) signaling pathway - cell viability counter screen (AID 743074; calls by dose curve;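 also: HEK293 cells carrying ER-alpha-UAS-bla reporter stimulated with 17beta-estradiol; nearly all actives have a fitted effect of over 45% in size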)
[4] = biological target: Estrogen receptor (Homo sapiens) (UniProt P03372); experiment: qHTS assay to identify small molecule agonists of the estrogen receptor alpha (ER-alpha) signaling pathway using the BG1 cell line (AID 743079); conditions: BG1Luc4E2 cells, ERE-luciferase agonist, 22 h; activation: at 70.3 µM (top of the series); also: nearly all actives have a fitted effect of over 20% in size; also: potency is read from the fitted curve at half-maximal effect
[5] = qHTS assay to identify small molecule antagonists of the estrogen receptor alpha (ER-alpha) signaling pathway using the BG1 cell line - cell viability counter screen (AID 743081);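 also: compound given together with 17beta-estradiol as the ER stimulus; nearly all actives have a fitted effect of over 45% in size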
Aromatase (Homo sapiens) = Aromatase (Homo sapiens) (UniProt P11511); experiment: qHTS assay to identify aromatase inhibitors (AID 743083); also: nearly all actives have a fitted effect of over 55% in size
[6] = qHTS assay to identify aromatase inhibitors - cell viability counter screen (AID 743084);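 also: cells stimulated with testosterone during compound exposure; nearly all actives have a fitted effect of over 55% in size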
[7] = biological target: Aryl hydrocarbon receptor (Homo sapiens) (UniProt P35869); experiment: qHTS assay to identify small molecule that activate the aryl hydrocarbon receptor (AhR) signaling pathway (AID 743085);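 also: HG2L7.5c1 human HepG2 liver cells with stably integrated DRE-driven firefly reporter; nearly all actives have a fitted effect of over 15% in size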
Outline: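 Stably transfected human liver carcinoma cells (HG2L7.5c1; 20 DRE-firefly luciferase) were incubated 5 h, dosed, and kept 24 h at 37C. Agonism was scored from increased luciferase luminescence.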

[8] = qHTS assay to identify small molecule that activate the aryl hydrocarbon receptor (AhR) signaling pathway - cell viability counter screen (AID 743086);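 also: HepG2 liver cells carrying the AhR DRE luciferase reporter; nearly all actives have a fitted effect of over 45% in size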
Outline: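 Cytotoxicity counter screen: CellTiter-Fluor signal (30 min, 37 C) in 4000 HepG2 cells/well carrying the DRE-luciferase reporter, following 24 h compound exposure at 37 C.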

[9] = biological target: Peroxisome proliferator-activated receptor gamma (Homo sapiens) (UniProt P37231); experiment: qHTS assay to identify small molecule agonists of the peroxisome proliferator-activated receptor gamma (PPARg) signaling pathway (AID 743094; active = well fitted activation curve with a large enough effect in the signal ratio in the repeat runs, not every such curve was filed as active; inconclusive = weak or mixed curves, or effect the other way; inactive = no such curve, though single readings can be large or run the other way; the % refers to the signal ratio)
Outline: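 Stably transfected HEK293H cells (GeneBLAzer PPARg UAS-bla) were incubated with test substances for 17 h at 37C after a 5 h pre-incubation; beta-lactamase activity was then detected by FRET substrate fluorescence.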

[10] = qHTS assay to identify small molecule phospholipidosis (PLD) inducers (AID 1259344; active = well fitted curve in the direction sought with a large enough effect; inconclusive = small, poorly fitted or top-dose-only effect, or another doubt; inactive = no such curve, though single readings can be large; an effect the other way counts as inactive or inconclusive)
Outline: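 Fluorescent phospholipid staining (LipidTOX Red) measured by automated microscopy in fixed HepG2 cells after 24 h treatment; nuclei counterstained with Hoechst 33342; amiodarone as reference inducer.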

[11] = biological target: Nuclear receptor subfamily 1 group I member 2 (Rattus norvegicus) (UniProt Q9R1A7); experiment: Rat pregnane X receptor (rPXR) activation by small molecules, qHTS assay (AID 1346983); conditions: rPXR luciferase reporter cells, One-Glo luminescence, 24 h; max activation: stronger effect = higher value; also: nearly all actives have a fitted effect of over 20% in size; also: potency is read from the fitted curve at half-maximal effect
Outline: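 Luminescent readout (One-Glo luciferase, 30 min room temperature) followed 24 hr compound treatment at 37 C of rPXR cells plated 2,000 per well and preincubated 5hr; qHTS format with compounds delivered in DMSO.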

[12] = biological target: Nuclear receptor subfamily 1 group I member 2 (Homo sapiens) (UniProt O75469); experiment: CYP3A4 induction through human pregnane X receptor (PXR) by small molecules, qHTS assay (AID 1346984); also: nearly all actives have a fitted effect of over 40% in size
Outline: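 DPX-2 reporter cells; 24h cpd, 37C; Luciferin-IPA 3uM final x3h; One-Glo 30 min RT; lumi read.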

[13] = biological target: Nuclear receptor subfamily 1 group I member 2 (Homo sapiens) (UniProt O75469); experiment: Human pregnane X receptor (PXR) activation by small molecules, qHTS assay (AID 1346985); also: nearly all actives have a fitted effect of over 40% in size
Outline: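 DPX-2 cells (HepG2 co-transfected with a PXR response element and a CYP3A4-promoter luciferase construct) were seeded at 2,000 per well, rested 5 hr at 37C, then exposed to DMSO-dissolved compounds for 24 hr. Activation was read as luciferase luminescence.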

[14] = biological target: Estrogen receptor (Homo sapiens) (UniProt P03372); experiment: qHTS assay to identify small molecule agonists of the estrogen receptor alpha (ER-alpha) signaling pathway (AID 743075; calls by dose curve; also: potency is read from the fitted curve at half-maximal effect)
[15] = qHTS assay to identify small molecule antagonists of the estrogen receptor alpha (ER-alpha) signaling pathway using the BG1 cell line (AID 743080; calls by dose curve;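 also: BG1 cells stimulated with 17beta-estradiol alongside compound; nearly all actives have a fitted effect of over 25% in size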)
Outline: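 BG1Luc4E2, endogenous ER-alpha, 4xERE-luc; 5 d charcoal-stripped FBS, phenol red free; 24 h plating; cpd + 17beta-estradiol 21.5 h, 37 C/5% CO2; CellTiter-Fluor viability 30 min, then ONE-Glo luciferase 30 min RT.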

[16] = biological target: Estrogen receptor (Homo sapiens) (UniProt P03372); experiment: qHTS assay to identify small molecule antagonists of the estrogen receptor alpha (ER-alpha) signaling pathway (AID 743069; active = well fitted curve in the direction sought with a large enough effect in the signal ratio in the repeat runs, not every such curve was filed as active; inconclusive = weak or mixed curves, or effect the other way; inactive = no such curve, though single readings can be large or run the other way; the % refers to the signal ratio)
Outline: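 Compound effects are measured against 17beta-estradiol stimulation in HEK293 cells with a UAS-controlled beta-lactamase reporter for ER-alpha. Exposure lasts 18 hr at 37C; LiveBLAzer B/G FRET substrate follows for 2 hr at room temperature.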

[17] = qHTS assay to identify small molecule antagonists of the thyroid receptor (TR) signaling pathway - cell viability counter screen (AID 743064); also: nearly all actives have a fitted effect of over 50% in size
Outline: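 CellTiter-Fluor readout, 30 min at 37 °C/5% CO2, following 23.5 h incubation of GH3.TRE-Luc cells with test compound and 1 nM T3 (final).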
% is scaled to controls: 0 for no effect and ±100 for the full control effect.

Estrogen receptor (Homo sapiens), sequence (P03372 whole entry, looked up): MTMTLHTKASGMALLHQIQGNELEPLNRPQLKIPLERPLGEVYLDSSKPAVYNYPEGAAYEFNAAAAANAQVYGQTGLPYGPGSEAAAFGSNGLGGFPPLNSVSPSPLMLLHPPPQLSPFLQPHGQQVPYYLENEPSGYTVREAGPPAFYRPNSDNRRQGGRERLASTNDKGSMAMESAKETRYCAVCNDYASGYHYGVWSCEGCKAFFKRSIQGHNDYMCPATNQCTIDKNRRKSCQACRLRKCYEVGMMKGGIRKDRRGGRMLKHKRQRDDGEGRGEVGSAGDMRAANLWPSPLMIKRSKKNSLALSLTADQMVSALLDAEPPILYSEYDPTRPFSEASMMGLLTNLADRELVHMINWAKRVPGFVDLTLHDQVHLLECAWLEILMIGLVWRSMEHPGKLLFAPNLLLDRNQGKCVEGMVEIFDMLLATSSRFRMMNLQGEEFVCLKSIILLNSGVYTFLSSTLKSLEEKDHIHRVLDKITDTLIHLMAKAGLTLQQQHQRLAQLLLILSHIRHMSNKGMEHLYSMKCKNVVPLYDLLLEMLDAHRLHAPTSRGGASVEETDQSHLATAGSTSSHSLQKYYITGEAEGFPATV
Peroxisome proliferator-activated receptor gamma (Homo sapiens), sequence (P37231 whole entry, looked up): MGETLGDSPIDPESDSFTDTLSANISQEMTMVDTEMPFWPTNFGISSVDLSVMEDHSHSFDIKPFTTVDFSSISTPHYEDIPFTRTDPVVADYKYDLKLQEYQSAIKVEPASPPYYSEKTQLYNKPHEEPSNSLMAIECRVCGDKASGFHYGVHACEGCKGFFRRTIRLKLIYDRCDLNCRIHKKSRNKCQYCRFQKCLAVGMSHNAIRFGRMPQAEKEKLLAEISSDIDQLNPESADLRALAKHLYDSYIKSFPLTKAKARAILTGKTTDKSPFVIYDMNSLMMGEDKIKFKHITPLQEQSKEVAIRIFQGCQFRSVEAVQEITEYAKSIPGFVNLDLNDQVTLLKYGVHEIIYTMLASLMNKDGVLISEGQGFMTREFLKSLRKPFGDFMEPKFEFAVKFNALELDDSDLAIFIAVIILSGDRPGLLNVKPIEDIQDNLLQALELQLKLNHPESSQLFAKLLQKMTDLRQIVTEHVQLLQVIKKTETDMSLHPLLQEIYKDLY
Nuclear receptor subfamily 1 group I member 2 (Rattus norvegicus), sequence (Q9R1A7 whole entry, looked up): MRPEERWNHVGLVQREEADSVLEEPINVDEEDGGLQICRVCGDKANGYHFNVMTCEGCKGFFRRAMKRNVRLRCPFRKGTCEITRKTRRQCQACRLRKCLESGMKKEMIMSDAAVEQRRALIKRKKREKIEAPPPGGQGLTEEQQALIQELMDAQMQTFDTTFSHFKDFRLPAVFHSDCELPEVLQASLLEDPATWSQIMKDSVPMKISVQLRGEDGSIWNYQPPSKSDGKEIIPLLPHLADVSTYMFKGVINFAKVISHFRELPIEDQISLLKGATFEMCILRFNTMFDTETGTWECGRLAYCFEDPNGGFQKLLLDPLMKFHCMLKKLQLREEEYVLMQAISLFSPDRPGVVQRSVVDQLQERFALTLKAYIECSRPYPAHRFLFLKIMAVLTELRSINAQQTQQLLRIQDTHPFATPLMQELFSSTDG
Aryl hydrocarbon receptor (Homo sapiens), sequence (P35869 whole entry, looked up): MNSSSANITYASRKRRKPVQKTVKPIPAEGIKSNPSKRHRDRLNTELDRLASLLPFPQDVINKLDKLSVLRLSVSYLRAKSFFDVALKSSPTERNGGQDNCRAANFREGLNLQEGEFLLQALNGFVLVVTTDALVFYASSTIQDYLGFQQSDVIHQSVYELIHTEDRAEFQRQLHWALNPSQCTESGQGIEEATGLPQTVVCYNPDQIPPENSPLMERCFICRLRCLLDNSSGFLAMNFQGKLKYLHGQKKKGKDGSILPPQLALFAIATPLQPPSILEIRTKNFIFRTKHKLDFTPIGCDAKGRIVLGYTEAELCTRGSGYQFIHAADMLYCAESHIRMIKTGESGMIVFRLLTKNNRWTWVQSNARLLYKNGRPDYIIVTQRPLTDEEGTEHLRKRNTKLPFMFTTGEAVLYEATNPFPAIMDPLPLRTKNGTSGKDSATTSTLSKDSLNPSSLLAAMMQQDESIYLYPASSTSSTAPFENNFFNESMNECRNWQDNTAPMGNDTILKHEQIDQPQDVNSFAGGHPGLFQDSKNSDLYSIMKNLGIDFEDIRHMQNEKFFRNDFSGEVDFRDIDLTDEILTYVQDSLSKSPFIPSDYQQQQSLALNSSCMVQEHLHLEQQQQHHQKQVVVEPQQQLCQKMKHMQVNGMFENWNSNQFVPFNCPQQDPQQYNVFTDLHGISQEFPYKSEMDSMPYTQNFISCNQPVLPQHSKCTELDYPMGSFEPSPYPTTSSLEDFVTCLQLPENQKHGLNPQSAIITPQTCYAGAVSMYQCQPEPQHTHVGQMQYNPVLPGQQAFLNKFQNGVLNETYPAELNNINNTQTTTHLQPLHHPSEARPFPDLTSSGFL
Aromatase (Homo sapiens), sequence (P11511 whole entry, looked up): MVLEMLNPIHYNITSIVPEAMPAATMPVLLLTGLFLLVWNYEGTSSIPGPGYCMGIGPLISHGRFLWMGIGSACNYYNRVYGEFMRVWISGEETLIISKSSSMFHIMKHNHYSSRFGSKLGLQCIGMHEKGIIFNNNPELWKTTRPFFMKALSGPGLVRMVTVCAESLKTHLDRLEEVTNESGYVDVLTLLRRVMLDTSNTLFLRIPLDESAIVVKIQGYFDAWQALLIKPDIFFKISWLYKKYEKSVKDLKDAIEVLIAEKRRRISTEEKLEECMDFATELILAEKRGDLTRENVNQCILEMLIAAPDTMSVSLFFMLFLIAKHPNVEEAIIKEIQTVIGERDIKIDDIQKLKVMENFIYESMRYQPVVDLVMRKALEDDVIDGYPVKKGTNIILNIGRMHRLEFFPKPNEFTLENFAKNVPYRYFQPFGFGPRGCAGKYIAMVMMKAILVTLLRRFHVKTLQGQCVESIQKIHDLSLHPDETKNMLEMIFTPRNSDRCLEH

CC(=O)O[C@]1(C(C)=O)CC[C@H]2[C@@H]3CCC4=CC(=O)CC[C@]4(C)[C@@]3(F)[C@@H](O)C[C@@]21C
active: Potency [4] 2.66 µM | Potency [11] 3.55 µM
inactive: Potency [1] | Potency [2] | Potency [3] | Potency [5] | Potency (Aromatase (Homo sapiens)) | Potency [6] | Potency [7] | Potency [8] | Potency [9] | Potency [10] | Potency [12] | Potency [13]

C[N@+]12CCCC[C@@H]1CCC(=C(c1cccs1)c1cccs1)C2
inactive: Potency [1] | Potency [2] | Potency [3] | Potency [14] | Potency [4] | Potency [15] | Potency [5] | Potency (Aromatase (Homo sapiens)) | Potency [6] | Potency [7] | Potency [9] | Potency [10] | max activation [11] -3.7% | Potency [12] | Potency [13]

C=CC[C@@H]1/C=C(\C)C[C@H](C)C[C@H](OC)[C@H]2O[C@@](O)(C(=O)C(=O)N3CCCC[C@H]3C(=O)O[C@H](/C(C)=C/[C@@H]3CC[C@@H](O)[C@H](OC)C3)[C@H](C)[C@@H](O)CC1=O)[C@H](C)C[C@@H]2OC
inactive: Potency [1] | Potency [2] | Potency [3] | Potency [14] | Potency [4] | Potency [15] | Potency [6] | Potency [7] | Potency [8] | Potency [10] | max activation [11] -13.2% | Potency [12] | Potency [13]

CCCCCc1ccc(C)cc1O
inactive: Potency [2] | Potency [16] | Potency [3] | Potency [14] | Potency [4] | Potency [15] | Potency [5] | Potency [6] | Potency [8] | Potency [9] | Potency [10] | max activation [11] 4.82% | Potency [12] | Potency [13]
active: Potency [1] 26.6 µM

CCCCC[C@H](O)/C=C/[C@H]1[C@H](O)CC(=O)[C@@H]1CCCCCCC(=O)O
inactive: Potency [17] | Potency [3] | Potency [14] | Potency [4] | Potency [5] | Potency (Aromatase (Homo sapiens)) | Potency [6] | Potency [7] | Potency [8] | Potency [10] | max activation [11] -0.783% | Potency [12] | Potency [13]

CCC(C)[C@@H](N)C(=O)O (some centres undefined)
inactive: Potency [1] | Potency [2] | Potency [16] | Potency [3] | Potency [14] | Potency [4] | Potency [15] | Potency [5] | Potency (Aromatase (Homo sapiens)) | Potency [6] | Potency [7] | Potency [8] | Potency [9] | Potency [10] | max activation [11] -2.74% | Potency [12] | Potency [13]

COC(=O)CCC[N+](C)(C)C
inactive: Potency [17] | Potency [3] | Potency [5] | Potency (Aromatase (Homo sapiens)) | Potency [6] | Potency [7] | Potency [8] | Potency [9] | Potency [10] | max activation [11] -0.156% | Potency [12] | Potency [13]

CC(C)(S)[C@@H](N)C(=O)O
inactive: Potency [1] | Potency [2] | Potency [3] | Potency [5] | Potency (Aromatase (Homo sapiens)) | Potency [6] | Potency [7] | Potency [8] | Potency [9] | Potency [10] | max activation [11] -3.13% | Potency [12] | Potency [13]

CCCCC(=O)O[C@H]1CC[C@H]2[C@@H]3CCc4cc(O)ccc4[C@H]3CC[C@]12C
inactive: Potency [3] | Potency [15] | Potency [5] | Potency (Aromatase (Homo sapiens)) | Potency [6] | Potency [7] | Potency [9] | Potency [10] | max activation [11] -1.73% | Potency [12] | Potency [13]
active: Potency [14] 0.0006 µM [inconclusive] | activation [4] 61.2%

CN1CCC(OC(=O)C(Oc2ccc(Cl)cc2)Oc2ccc(Cl)cc2)CC1
inactive: Potency [2] | Potency [16] | Potency [3] | Potency [14] | Potency [4] | Potency [15] | Potency [5] | Potency (Aromatase (Homo sapiens)) | Potency [6] | Potency [7] | Potency [8] | Potency [9] | Potency [10] | max activation [11] -4.17% | Potency [12] | Potency [13]

CC(C)C[C@H](NC(=O)[C@@H](Cc1c[nH]c2ccccc12)NC(=O)[C@H](Cc1ccc(O)cc1)NC(=O)[C@H](CO)NC(=O)[C@H](Cc1c[nH]c2ccccc12)NC(=O)[C@H](Cc1cnc[nH]1)NC(=O)[C@@H]1CCC(=O)N1)C(=O)N[C@@H](CCCN=C(N)N)C(=O)N1CCC[C@@H]1C(=O)NCC(N)=O
inactive: Potency [1] | Potency [2] | Potency [3] | Potency [5] | Potency (Aromatase (Homo sapiens)) | Potency [6] | Potency [7] | Potency [8] | Potency [9] | Potency [10] | max activation [11] -2.6% | Potency [12] | Potency [13]

CC(=O)Oc1cccc(C(=O)O)c1OC(C)=O
inactive: Potency [1] | Potency [2] | Potency [3] | Potency [5] | Potency (Aromatase (Homo sapiens)) | Potency [6] | Potency [7] | Potency [8] | Potency [9] | Potency [10] | max activation [11] -1.97% | Potency [12] | Potency [13]

COC(F)(F)C(Cl)Cl
inactive: Potency [16] | Potency [3] | Potency [14] | Potency [4] | Potency [5] | Potency (Aromatase (Homo sapiens)) | Potency [6] | Potency [7] | Potency [8] | Potency [9] | Potency [10] | max activation [11] 0.553% | Potency [12] | Potency [13]

CC(C)(C)C(=O)OCOC(=O)[C@@H]1N2C(=O)[C@@H](N=CN3CCCCCC3)[C@H]2SC1(C)C
inactive: Potency [16] | Potency [3] | Potency [14] | Potency [4] | Potency [15] | Potency (Aromatase (Homo sapiens)) | Potency [7] | Potency [8] | Potency [9] | Potency [10] | max activation [11] -0.301% | Potency [12] | Potency [13]
